Inconclusive results are not listed. Calls of active or inactive are those of the source. Calls come from the whole dose curve.
Experiments:
[1] = biological target: Acetylcholinesterase (Homo sapiens) (UniProt P22303); test: Acetylcholinesterase (AChE) small molecule antagonists: colormetric cell-based qHTS assay (AID 1347395); conditions: SH-SY5Y cells AChE activity, colorimetric (Ellman); series mostly up to 115 µM; note: nearly all actives have a fitted effect of over 30% in size
Method in brief: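 SH-SY5Y cells; cpd 30 min 37 C; + DTNB/acetylthiocholine, 90 min 37 C; colorimetric thiocholine read; qHTS.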

[2] = biological target: Acetylcholinesterase (Homo sapiens) (UniProt P22303); test: Acetylcholinesterase (AChE) small molecule antagonists: enzyme-based qHTS assay (AID 1347397); conditions: Potency: AChE enzyme activity inhibition; outcome: AChE enzyme activity inhibition; series mostly up to 115 µM; note: nearly all actives have a fitted effect of over 55% in size
Method in brief: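 Colorimetric DTNB readout of acetylthiocholine hydrolysis, 10 min at room temperature, after 30 min room-temperature exposure of 50 mU/mL recombinant human enzyme to compound; DMSO vehicle control.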

[3] = biological target: Acetylcholinesterase (Homo sapiens) (UniProt P22303); test: Acetylcholinesterase (AChE) small molecule antagonists: fluorescence cell-based qHTS assay (AID 1347398); conditions: SH-SY5Y cells; Potency: AChE activity; outcome: AChE activity; series mostly up to 115 µM; note: nearly all actives have a fitted effect of over 50% in size
Method in brief: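 Cellular AChE activity read as thiocholine from acetylthiocholine hydrolysis, detected by Thiolite Green fluorescence at 490/520 nm after 40 min at room temperature. Compounds were pre-incubated 30 min at 37 C on adherent SH-SY5Y cells.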

[4] = biological target: Acetylcholinesterase (Homo sapiens) (UniProt P22303); test: Acetylcholinesterase (AChE) small molecule antagonists: enzyme-based qHTS assay with human liver microsomes (AID 1347399); conditions: Potency: qHTS inhibition; outcome: qHTS inhibition; series mostly up to 115 µM; note: nearly all actives have a fitted effect of over 60% in size
Method in brief: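 Recombinant human AChE (50 mU/mL in the enzyme mix) and human liver microsomes (0.25 mg/mL final) were preincubated with compound and NADPH (0.25 mg/mL final) for 30 min at 37 C. Acetylthiocholine/DTNB was then added; thiocholine was read colorimetrically after 10 min at room temperature.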

Measured: Potency

Acetylcholinesterase (Homo sapiens), sequence (P22303 whole entry, looked up): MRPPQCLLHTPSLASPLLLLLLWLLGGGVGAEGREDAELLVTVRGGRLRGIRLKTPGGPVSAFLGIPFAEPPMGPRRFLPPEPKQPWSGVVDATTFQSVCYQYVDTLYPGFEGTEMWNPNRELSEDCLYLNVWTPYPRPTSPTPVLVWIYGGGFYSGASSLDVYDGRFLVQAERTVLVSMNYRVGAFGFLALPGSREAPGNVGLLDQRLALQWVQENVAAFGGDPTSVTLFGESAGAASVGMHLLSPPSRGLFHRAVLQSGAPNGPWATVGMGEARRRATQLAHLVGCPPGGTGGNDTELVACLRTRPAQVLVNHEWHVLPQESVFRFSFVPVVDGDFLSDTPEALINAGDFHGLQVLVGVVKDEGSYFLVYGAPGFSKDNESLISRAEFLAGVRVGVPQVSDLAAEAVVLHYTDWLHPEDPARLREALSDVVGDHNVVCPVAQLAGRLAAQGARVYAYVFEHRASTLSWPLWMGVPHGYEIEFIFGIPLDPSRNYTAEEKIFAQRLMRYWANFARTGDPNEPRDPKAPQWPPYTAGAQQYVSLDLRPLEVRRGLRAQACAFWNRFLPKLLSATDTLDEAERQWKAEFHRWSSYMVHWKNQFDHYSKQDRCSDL

O=C1C(=O)c2ccccc2C(O)=C1C1CCC(c2ccc(Cl)cc2)CC1 (stereo not given)
inactive: all assays above

CCCCCO
inactive: all assays above

CC(=O)CC(=O)OC(C)(C)C
inactive: all assays above

O=S(=O)(O)CCN1CCN(CCO)CC1
inactive: all assays above

Clc1ccnc(Cl)n1
inactive: all assays above

CC(C)(O)c1ccccc1
inactive: all assays above

O=C(O)Cc1ccc(CCNS(=O)(=O)c2ccc(Cl)cc2)cc1
inactive: all assays above

CC(C)(C)C1(CCc2ccc(Cl)cc2)CO1 (stereo not given)
inactive: all assays above

CC/C=C\CCOC(C)=O
inactive: all assays above

CC(=O)c1cnccn1
inactive: all assays above

c1ccc2cc3c4ccccc4c4ccccc4c3cc2c1
inactive: all assays above

O=C(OCC(COC(=O)c1ccccc1)(COC(=O)c1ccccc1)COC(=O)c1ccccc1)c1ccccc1
inactive: all assays above

Nc1ccc(F)c([N+](=O)[O-])c1
inactive: all assays above

O=C(O)[C@H](O)c1ccccc1
inactive: all assays above

CCOC(=O)[C@@H](C)Oc1ccc(Oc2nc3ccc(Cl)cc3o2)cc1
inactive: all assays above

CC(=O)Nc1cccc(C)c1
inactive: all assays above

CCOC(=O)c1cnc2c(cnn2CC)c1NN=C(C)C
inactive: all assays above

CCC(=O)CC
inactive: all assays above

CNCCO
inactive: all assays above

CCN(CC)CCCN(c1ccccc1)C1Cc2ccccc2C1
inactive: all assays above

CCCCCCCCCI
inactive: all assays above

C#C[C@]1(OC(C)=O)CC[C@H]2[C@@H]3CCC4=C/C(=N/O)CC[C@@H]4[C@H]3CC[C@@]21CC
inactive: all assays above

CC1(CO)CN(c2ccccc2)NC1=O (stereo not given)
inactive: all assays above

Cc1ccco1
inactive: all assays above

CCCCCCCCCCCCCOP(=O)(O)O
inactive: all assays above

COC(=O)c1cc(Cl)cc(Cl)c1
inactive: all assays above

Clc1cccnc1
inactive: all assays above

CCOCCOC(=O)/C=C/c1ccc(OC)cc1
inactive: all assays above

CC(C)(C)N(CCO)CCO
inactive: all assays above

COC(=O)/C=C(/C)N
inactive: all assays above
